Experimental data: article PMC7862700, “An all-to-all approach to the identification of sequence-specific readers for epigenetic DNA modifications on cytosine”

Tests used:
Assay in all cases: DAPPL (digital affinity profiling via proximity ligation, sequencing); 10 mM Tris-HCl pH 7.5, 50 mM NaCl, 1 mM DTT, 4% glycerol, room temperature, 30 min; GST-TFs on glutathione beads, 16-mer random dsDNA library, 0.1% formaldehyde crosslink after washing; high values mean tight binding
Settings in all cases: protein: recombinant; tags: N-terminal GST; dsDNA, one strand shown
FLI1 = target: T1, FLI1 (Homo sapiens, UniProt Q01543 1-452)
T1 sequence: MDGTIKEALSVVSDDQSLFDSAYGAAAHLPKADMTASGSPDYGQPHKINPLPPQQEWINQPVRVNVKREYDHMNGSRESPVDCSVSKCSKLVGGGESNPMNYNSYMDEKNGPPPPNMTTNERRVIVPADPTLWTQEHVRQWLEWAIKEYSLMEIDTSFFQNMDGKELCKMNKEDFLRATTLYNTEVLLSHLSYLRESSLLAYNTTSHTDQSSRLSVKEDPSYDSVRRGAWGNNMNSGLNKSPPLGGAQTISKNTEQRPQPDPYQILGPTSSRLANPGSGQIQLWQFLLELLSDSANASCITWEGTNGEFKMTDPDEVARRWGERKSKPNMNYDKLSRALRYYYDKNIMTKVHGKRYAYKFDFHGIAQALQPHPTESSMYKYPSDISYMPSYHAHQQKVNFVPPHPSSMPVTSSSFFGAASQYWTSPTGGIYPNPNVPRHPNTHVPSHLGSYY
Summary of the method: (§1)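 Human transcription factors were made in yeast as GST fusions, captured on glutathione beads and barcoded with DNA. With a tag-only sample included, the pool was incubated with 200 nmole of a random double-stranded 16-mer DNA library in Tris/NaCl/DTT/glycerol buffer at room temperature for 30 min, then crosslinked with 0.1% formaldehyde after washing, ligated by proximity, amplified and sequenced. For binding signal, each hexamer's read frequency for a factor is divided by its frequency for the tag-only sample.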

ELK1 = target: T2, ELK1 (Homo sapiens, UniProt P19419 1-428)
T2 sequence: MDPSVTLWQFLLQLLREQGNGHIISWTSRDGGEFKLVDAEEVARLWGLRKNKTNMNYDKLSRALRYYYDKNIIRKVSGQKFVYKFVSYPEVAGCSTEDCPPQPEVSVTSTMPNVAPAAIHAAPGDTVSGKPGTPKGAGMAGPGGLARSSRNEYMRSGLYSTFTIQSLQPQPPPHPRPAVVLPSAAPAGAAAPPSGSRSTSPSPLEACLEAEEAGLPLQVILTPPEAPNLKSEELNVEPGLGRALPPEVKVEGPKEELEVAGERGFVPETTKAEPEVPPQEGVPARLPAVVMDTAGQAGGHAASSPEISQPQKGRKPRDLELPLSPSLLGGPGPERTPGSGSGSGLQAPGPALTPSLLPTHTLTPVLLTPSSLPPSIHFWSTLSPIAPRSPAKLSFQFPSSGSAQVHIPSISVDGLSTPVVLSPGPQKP
Summary of the method: as §1

GABPA = target: T3, GABPA (Homo sapiens, UniProt Q06546 1-454)
T3 sequence: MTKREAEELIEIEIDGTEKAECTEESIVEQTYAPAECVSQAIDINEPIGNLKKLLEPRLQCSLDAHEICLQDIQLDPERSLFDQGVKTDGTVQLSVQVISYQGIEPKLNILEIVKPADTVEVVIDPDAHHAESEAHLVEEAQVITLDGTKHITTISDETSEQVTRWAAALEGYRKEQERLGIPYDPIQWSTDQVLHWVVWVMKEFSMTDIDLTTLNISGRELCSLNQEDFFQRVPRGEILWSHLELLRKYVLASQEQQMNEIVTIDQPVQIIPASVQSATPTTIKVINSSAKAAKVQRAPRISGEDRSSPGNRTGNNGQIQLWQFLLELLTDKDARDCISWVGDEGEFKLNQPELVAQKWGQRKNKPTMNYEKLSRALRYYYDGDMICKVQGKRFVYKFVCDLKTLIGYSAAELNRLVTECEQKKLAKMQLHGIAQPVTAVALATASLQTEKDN
Summary of the method: as §1

ERG = target: T4, ERG (Homo sapiens, UniProt P11308 1-479)
T4 sequence: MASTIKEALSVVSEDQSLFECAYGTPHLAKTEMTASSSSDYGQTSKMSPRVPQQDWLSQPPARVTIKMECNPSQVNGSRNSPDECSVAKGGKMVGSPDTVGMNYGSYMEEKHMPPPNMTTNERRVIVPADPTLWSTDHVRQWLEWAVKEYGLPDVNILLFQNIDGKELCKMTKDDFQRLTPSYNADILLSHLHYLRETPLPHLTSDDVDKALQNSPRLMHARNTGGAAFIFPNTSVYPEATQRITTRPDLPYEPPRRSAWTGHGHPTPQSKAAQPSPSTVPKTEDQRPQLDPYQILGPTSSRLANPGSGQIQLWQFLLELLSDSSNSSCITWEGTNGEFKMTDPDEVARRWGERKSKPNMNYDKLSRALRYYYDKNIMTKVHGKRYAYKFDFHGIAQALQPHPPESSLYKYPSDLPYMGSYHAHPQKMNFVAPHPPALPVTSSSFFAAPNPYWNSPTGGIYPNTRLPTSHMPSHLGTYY
Summary of the method: as §1

ELF1 = ELF1 (Homo sapiens, UniProt P32519 1-619)
Summary of the method: as §1

EHF = target: T5, EHF (Homo sapiens, UniProt Q9NZC4 1-300)
T5 sequence: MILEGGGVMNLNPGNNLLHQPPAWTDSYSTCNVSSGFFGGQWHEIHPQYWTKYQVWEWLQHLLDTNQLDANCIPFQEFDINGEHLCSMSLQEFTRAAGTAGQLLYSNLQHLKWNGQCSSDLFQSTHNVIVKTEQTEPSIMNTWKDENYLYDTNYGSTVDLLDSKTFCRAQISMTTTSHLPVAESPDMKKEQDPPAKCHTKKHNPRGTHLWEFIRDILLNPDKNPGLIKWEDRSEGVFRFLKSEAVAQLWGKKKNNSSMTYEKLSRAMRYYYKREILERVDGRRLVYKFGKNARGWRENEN
Summary of the method: as §1

SPI1 = SPI1 (Homo sapiens, UniProt P17947 1-270)
Summary of the method: as §1

SPIB = SPIB (Homo sapiens, UniProt Q01892 1-262)
Summary of the method: as §1

ELK3 = target: T6, ELK3 (Homo sapiens, UniProt P41970 1-407)
T6 sequence: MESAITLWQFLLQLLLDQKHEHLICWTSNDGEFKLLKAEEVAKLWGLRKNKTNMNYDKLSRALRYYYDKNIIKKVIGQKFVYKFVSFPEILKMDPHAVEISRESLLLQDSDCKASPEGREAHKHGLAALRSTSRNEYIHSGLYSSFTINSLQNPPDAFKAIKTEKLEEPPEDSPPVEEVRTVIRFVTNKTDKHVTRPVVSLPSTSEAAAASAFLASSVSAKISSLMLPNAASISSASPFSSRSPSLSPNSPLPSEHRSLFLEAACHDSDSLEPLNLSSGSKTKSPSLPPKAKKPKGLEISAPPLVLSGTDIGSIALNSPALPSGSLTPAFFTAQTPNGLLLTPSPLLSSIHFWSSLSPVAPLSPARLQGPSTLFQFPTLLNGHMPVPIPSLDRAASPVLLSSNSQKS
Summary of the method: as §1

SPIB, sequence (Q01892 whole entry): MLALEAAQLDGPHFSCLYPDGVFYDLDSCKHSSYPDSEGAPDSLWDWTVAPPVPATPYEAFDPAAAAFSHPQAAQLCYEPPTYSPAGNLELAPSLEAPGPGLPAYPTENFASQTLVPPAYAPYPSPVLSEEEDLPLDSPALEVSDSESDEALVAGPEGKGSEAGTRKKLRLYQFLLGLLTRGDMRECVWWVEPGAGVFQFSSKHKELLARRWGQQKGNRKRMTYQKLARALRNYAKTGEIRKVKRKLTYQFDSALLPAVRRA
ELF1, sequence (P32519 whole entry): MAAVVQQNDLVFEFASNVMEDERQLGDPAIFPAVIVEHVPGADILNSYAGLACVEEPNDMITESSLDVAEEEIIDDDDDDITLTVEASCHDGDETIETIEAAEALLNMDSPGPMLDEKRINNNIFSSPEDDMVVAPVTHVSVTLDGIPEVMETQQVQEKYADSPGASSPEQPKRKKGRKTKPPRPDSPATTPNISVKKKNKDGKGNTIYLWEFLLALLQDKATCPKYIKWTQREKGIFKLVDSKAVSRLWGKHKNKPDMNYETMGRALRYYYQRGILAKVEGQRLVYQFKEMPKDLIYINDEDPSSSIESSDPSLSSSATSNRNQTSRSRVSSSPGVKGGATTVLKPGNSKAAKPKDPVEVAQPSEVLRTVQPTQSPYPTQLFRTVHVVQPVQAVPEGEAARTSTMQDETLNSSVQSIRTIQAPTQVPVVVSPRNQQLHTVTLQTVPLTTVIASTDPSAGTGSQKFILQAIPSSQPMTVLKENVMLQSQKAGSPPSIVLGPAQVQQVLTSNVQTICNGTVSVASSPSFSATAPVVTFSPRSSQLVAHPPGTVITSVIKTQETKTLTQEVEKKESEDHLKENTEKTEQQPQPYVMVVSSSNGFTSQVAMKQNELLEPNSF

Row | Sequence | binding signal (FLI1) | binding signal (ELK1) | binding signal (GABPA) | binding signal (ERG) | binding signal (ELF1) | binding signal (EHF) | binding signal (SPI1) | binding signal (SPIB) | binding signal (ELK3)
1 | TATAAA | 1.17 fold enrichment (6-mer frequency, TF over GST control) | 1.29 fold enrichment (6-mer frequency, TF over GST control) | 1.21 fold enrichment (6-mer frequency, TF over GST control) | 1.18 fold enrichment (6-mer frequency, TF over GST control) | 1.21 fold enrichment (6-mer frequency, TF over GST control) | 1.28 fold enrichment (6-mer frequency, TF over GST control) | 1.26 fold enrichment (6-mer frequency, TF over GST control) | 1.3 fold enrichment (6-mer frequency, TF over GST control) | 1.26 fold enrichment (6-mer frequency, TF over GST control)
2 | ACTACC | 1.61 fold enrichment (6-mer frequency, TF over GST control) | 1.72 fold enrichment (6-mer frequency, TF over GST control) | 1.67 fold enrichment (6-mer frequency, TF over GST control) | 1.63 fold enrichment (6-mer frequency, TF over GST control) | 1.71 fold enrichment (6-mer frequency, TF over GST control) | 1.51 fold enrichment (6-mer frequency, TF over GST control) | 1.69 fold enrichment (6-mer frequency, TF over GST control) | 1.69 fold enrichment (6-mer frequency, TF over GST control) | 1.63 fold enrichment (6-mer frequency, TF over GST control)
3 | CTCTGG | 1.31 fold enrichment (6-mer frequency, TF over GST control) | 1.5 fold enrichment (6-mer frequency, TF over GST control) | 1.3 fold enrichment (6-mer frequency, TF over GST control) | 1.28 fold enrichment (6-mer frequency, TF over GST control) | 1.34 fold enrichment (6-mer frequency, TF over GST control) | 1.35 fold enrichment (6-mer frequency, TF over GST control) | 1.4 fold enrichment (6-mer frequency, TF over GST control) | 1.12 fold enrichment (6-mer frequency, TF over GST control) | 1.48 fold enrichment (6-mer frequency, TF over GST control)
4 | TCTTTC | 1.43 fold enrichment (6-mer frequency, TF over GST control) | 1.27 fold enrichment (6-mer frequency, TF over GST control) | 1.41 fold enrichment (6-mer frequency, TF over GST control) | 1.3 fold enrichment (6-mer frequency, TF over GST control) | 1.37 fold enrichment (6-mer frequency, TF over GST control) | 1.43 fold enrichment (6-mer frequency, TF over GST control) | 1.51 fold enrichment (6-mer frequency, TF over GST control) | 1.41 fold enrichment (6-mer frequency, TF over GST control) | 1.39 fold enrichment (6-mer frequency, TF over GST control)
5 | ATTGAC | 1.18 fold enrichment (6-mer frequency, TF over GST control) | 1.21 fold enrichment (6-mer frequency, TF over GST control) | 1.22 fold enrichment (6-mer frequency, TF over GST control) | 1.19 fold enrichment (6-mer frequency, TF over GST control) | 1.19 fold enrichment (6-mer frequency, TF over GST control) | 1.22 fold enrichment (6-mer frequency, TF over GST control) | 1.14 fold enrichment (6-mer frequency, TF over GST control) | 1.2 fold enrichment (6-mer frequency, TF over GST control) | 1.16 fold enrichment (6-mer frequency, TF over GST control)
6 | ATGTTT | 1.48 fold enrichment (6-mer frequency, TF over GST control) | 1.37 fold enrichment (6-mer frequency, TF over GST control) | 1.36 fold enrichment (6-mer frequency, TF over GST control) | 1.39 fold enrichment (6-mer frequency, TF over GST control) | 1.41 fold enrichment (6-mer frequency, TF over GST control) | 1.41 fold enrichment (6-mer frequency, TF over GST control) | 1.33 fold enrichment (6-mer frequency, TF over GST control) | 1.38 fold enrichment (6-mer frequency, TF over GST control) | 1.43 fold enrichment (6-mer frequency, TF over GST control)
7 | TCTGCT | 1.26 fold enrichment (6-mer frequency, TF over GST control) | 1.3 fold enrichment (6-mer frequency, TF over GST control) | 1.33 fold enrichment (6-mer frequency, TF over GST control) | 1.22 fold enrichment (6-mer frequency, TF over GST control) | 1.45 fold enrichment (6-mer frequency, TF over GST control) | 1.55 fold enrichment (6-mer frequency, TF over GST control) | 1.27 fold enrichment (6-mer frequency, TF over GST control) | 1.22 fold enrichment (6-mer frequency, TF over GST control) | 1.2 fold enrichment (6-mer frequency, TF over GST control)
8 | TTTGTA | 1.64 fold enrichment (6-mer frequency, TF over GST control) | 1.47 fold enrichment (6-mer frequency, TF over GST control) | 1.48 fold enrichment (6-mer frequency, TF over GST control) | 1.53 fold enrichment (6-mer frequency, TF over GST control) | 1.56 fold enrichment (6-mer frequency, TF over GST control) | 1.55 fold enrichment (6-mer frequency, TF over GST control) | 1.54 fold enrichment (6-mer frequency, TF over GST control) | 1.65 fold enrichment (6-mer frequency, TF over GST control) | 1.51 fold enrichment (6-mer frequency, TF over GST control)
